Among the data in PubChem BioAssay (Tox21) are Potency values, retold here.

Records with an inconclusive call do not appear. A call without a number means that no potency is given here. Calls of active or inactive are those of the source. Calls follow the shape of the dose curve; as a rule, active = well fitted cell-killing curve with a large enough effect in the repeat runs; inconclusive = weak or mixed curves, or effect the other way; inactive = no such curve, though single readings can be large or run the other way.

A short description of the assay: qHTS assay to identify small molecule agonists of the farnesoid-X-receptor (FXR) signaling pathway - cell viability counter screen (AID 743218). Also: nearly all actives have a fitted effect of over 45% in size. To be noted: FXR-bla HEK293T viability, CellTiter-Glo luminescence, 16 h; series mostly up to 62.6 µM. A digest of the protocol: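 Parallel cytotoxicity test: compound-treated (16 h, 37 C) HEK 293T FXR-bla reporter cells were lysed with CellTiter-Glo and luminescence recorded.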
For orientation: In qHTS, concentration-response curves come from the screen itself.
On to `OCC(CO)(CO)CO`, for which the Potency result is “inactive”.

Consider `Nc1cccc(N)n1`, for which the Potency entry was “inactive”.

Take `Cc1cc(C)cc(O)c1`: the Potency entry is “inactive”.

With `CC(O)CNCC(C)O` (stereo not given), the Potency result is “inactive”.

Take `N[C@@H](Cc1cc(I)c(Oc2ccc(O)c(I)c2)c(I)c1)C(=O)O`: the Potency result is “inactive”.

For `N#CCC(=O)O`, the Potency entry was “inactive”.

`C1CCCNCC1`: the Potency entry is “inactive”.

With `NC(=O)NC(N)=O`, the Potency entry is “inactive”.

Turning to `OCC(O)CS` (stereo not given), the Potency entry is “inactive”.

For `O=[N+]([O-])c1ccccc1C(F)(F)F`, the Potency result is “inactive”.

`CC1=CC(=O)CC(C)(C)C1`: the Potency result was “inactive”.

As to `C=CC(C)(C)C`, the Potency entry is “inactive”.

Turning to `CN1Cc2c(N)cccc2C(c2ccccc2)C1` (stereo not given), the Potency entry was “inactive”.

Regarding `COc1ccc(N)c(OC)c1`, the Potency entry is “inactive”.

For the compound `O=C(Cl)c1ccc(C(=O)Cl)cc1`, the Potency entry was “inactive”.

As to `OC1CCCCC1`, the Potency result was “inactive”.

`CCCCCNCCCCC`: the Potency entry is “inactive”.

With `Brc1ccc(Oc2ccc(Br)cc2)cc1`, the Potency result was “inactive”.

As to `Cc1ccccc1C=O`, the Potency result was “inactive”.

Turning to `CC(=O)OC/C=C(\C)CCC=C(C)C`, the Potency result is “inactive”.

Turning to `O=C(c1ccccc1)c1ccc(O)c(O)c1O`, the Potency entry was “inactive”.

As to `Cc1nnc(NS(=O)(=O)c2ccc(N)cc2)s1`, the Potency entry was “inactive”.

On to `COc1cc(NC(=O)CC(C)=O)c(OC)cc1Cl`, for which the Potency entry was “inactive”.

`Cc1cccc(C)c1[N+](=O)[O-]`: the Potency entry is “inactive”.

Take `CS(=O)(=O)c1ccc(Cl)cc1`: the Potency entry is “inactive”.

As to `O=C1CCCCCCCCCCC1`, the Potency result was “inactive”.

In the case of `CCCCCCCCC(=O)O`, the Potency entry was “inactive”.

In the case of `CC(=O)OC[C@H]1O[C@@](COC(C)=O)(O[C@H]2O[C@H](COC(C)=O)[C@@H](OC(C)=O)[C@H](OC(C)=O)[C@H]2OC(C)=O)[C@@H](OC(C)=O)[C@@H]1OC(C)=O`, the Potency entry was “inactive”.

In the case of `CC(C)(CO)CO`, the Potency result was “inactive”.

As for `CO[Si](CCCNCCN)(OC)OC`, the Potency result is “inactive”.
